Test results: PubChem BioAssay (Tox21)
Inconclusive results are not listed. Calls of active or inactive are those of the source. Unless noted, calls follow the shape of the dose curve; as a rule, active = well fitted curve in the direction sought with a large enough effect in the repeat runs; inconclusive = weak or mixed curves; inactive = no such curve, though single readings can be large; an effect the other way counts as inactive or inconclusive.

Legend:
[1] = qHTS assay to identify aromatase inhibitors - cell viability counter screen (AID 743084);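 also: cells stimulated with testosterone during compound exposure; nearly all actives have a fitted effect of over 55% in size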
[2] = biological target: Aryl hydrocarbon receptor (Homo sapiens) (UniProt P35869); test: qHTS assay to identify small molecule that activate the aryl hydrocarbon receptor (AhR) signaling pathway (AID 743085);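 also: HG2L7.5c1 human HepG2 liver cells with stably integrated DRE-driven firefly reporter; series mostly up to about 70 µM; nearly all actives have a fitted effect of over 15% in size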
How it was run: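 HepG2 cells (HG2L7.5c1) stably carrying a firefly luciferase reporter driven by 20 dioxin responsive elements were exposed to compound for 24 h at 37C after a 5 h settling period; luminescence rise (ONE-Glo) indicated activation.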

[3] = qHTS assay to identify small molecule that activate the aryl hydrocarbon receptor (AhR) signaling pathway - cell viability counter screen (AID 743086);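 also: HepG2 liver cells carrying the AhR DRE luciferase reporter; series mostly up to about 70 µM; nearly all actives have a fitted effect of over 45% in size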
How it was run: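 Cytotoxicity counter screen: CellTiter-Fluor signal (30 min, 37 C) in 4000 HepG2 cells/well carrying the DRE-luciferase reporter, following 24 h compound exposure at 37 C.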

[4] = biological target: Peroxisome proliferator-activated receptor gamma (Homo sapiens) (UniProt P37231); test: qHTS assay to identify small molecule agonists of the peroxisome proliferator-activated receptor gamma (PPARg) signaling pathway (AID 743094; active = well fitted activation curve with a large enough effect in the signal ratio in the repeat runs, not every such curve was filed as active; the % refers to the signal ratio)
How it was run: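 Agonist activity was taken from a beta-lactamase reporter (FRET substrate, 1 h at room temperature) in HEK293H cells carrying a PPARg UAS-bla construct. Compounds in DMSO were incubated 17 h at 37C after a 5 h cell pre-incubation.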

[5] = qHTS assay to identify small molecule antagonists of the peroxisome proliferator-activated receptor gamma (PPARg) signaling pathway - cell viability counter screen (AID 743194); also: nearly all actives have a fitted effect of over 55% in size
How it was run: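 Viability was measured as CellTiter-Glo luminescence in GeneBLAzer PPARg UAS-bla HEK293H cells. These cells had been exposed 17 h at 37 C to compounds together with rosiglitazone at 50 nM final, with the beta-lactamase readout taken in the same wells.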

[6] = qHTS assay for small molecule agonists of the antioxidant response element (ARE) signaling pathway (AID 743202; active = well fitted activation curve with a large enough effect in the signal ratio in the repeat runs, not every such curve was filed as active; the % refers to the signal ratio)
How it was run: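 Beta-lactamase reporter activity, read as fluorescence intensity, reflects ARE/Nrf2 pathway induction in HepG2 cells after 16 h compound exposure at 37 C; substrate loading was 2 h at room temperature.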

[7] = qHTS assay for small molecule agonists of the antioxidant response element (ARE) signaling pathway - cell viability counter screen (AID 743203; calls by dose curve; also: nearly all actives have a fitted effect of over 55% in size)
How it was run: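 Viability counter screen: CellTiter-Glo luminescence, read after 30 min at room temperature, in ARE-bla HepG2 wells. Compound exposure lasted 16 h at 37C/5% CO2, following a 5 h pre-incubation of the cells after plating.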

[8] = qHTS assay for small molecule activators of the heat shock response signaling pathway - cell viability counter screen (AID 743209); also: nearly all actives have a fitted effect of over 50% in size
How it was run: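 Cytotoxicity counter screen run in the same wells as the heat-shock bla reporter assay: HeLa HSE-bla cells, 5 h compound exposure at 37 C, viability read by CellTiter-Glo luminescence.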

[9] = qHTS assay for small molecule activators of the heat shock response signaling pathway (AID 743210; active = well fitted activation curve with a large enough effect in the signal ratio in the repeat runs, with a control signal flat, not every such curve was filed as active; the % refers to the signal ratio;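 also: HeLa cells with beta-lactamase reporter driven by heat shock elements; series mostly up to about 63 µM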)
How it was run: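 Fluorescence from a cleaved B/G FRET substrate (2.5 h, room temp) reports HSE-driven beta-lactamase in HeLa cells treated 5 h at 37 C with DMSO-dissolved compounds.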

[10] = qHTS assay to identify small molecule agonists of the peroxisome proliferator-activated receptor delta (PPARd) signaling pathway - cell viability counter screen (AID 743211); also: nearly all actives have a fitted effect of over 55% in size
How it was run: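 PPARd-bla HEK293H cells (UAS-beta-lactamase reporter) were treated with compounds for 17 h at 37 C. Viability was then read in the same wells by CellTiter-Glo luminescence after 30 min at room temperature.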

[11] = biological target: Peroxisome proliferator-activated receptor delta (Homo sapiens) (UniProt Q03181); test: qHTS assay to identify small molecule agonists of the peroxisome proliferator-activated receptor delta (PPARd) signaling pathway (AID 743212; calls by dose curve)
How it was run: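 Steps: seed PPARd-bla HEK293H cells; incubate 5 h, 37 C, 5% CO2; add compounds in DMSO; incubate, 37 C; add LiveBLAzer B/G FRET substrate; hold 2 h at room temperature; measure fluorescence.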

[12] = qHTS assay to identify small molecule antagonists of the peroxisome proliferator-activated receptor delta (PPARd) signaling pathway - cell viability counter screen (AID 743213); also: nearly all actives have a fitted effect of over 50% in size
How it was run: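 Cytotoxicity counter screen: CellTiter-Glo luminescence read 30 min after addition, in the same wells as the reporter assay. There, PPARd UAS-bla HEK293H cells (3000/well) were treated 17 h at 37 C with compound and 300 nM L165041.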

[13] = qHTS assay to identify small molecule antagonists of the farnesoid-X-receptor (FXR) signaling pathway - cell viability counter screen (AID 743221; active = well fitted cell-killing curve with a large enough effect in the repeat runs, not every such curve was filed as active; also: nearly all actives have a fitted effect of over 50% in size)
How it was run: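 FXR-UAS-bla HEK 293T cells were treated with test compounds plus chenodeoxycholic acid (50 uM final) for 16 h at 37 C. Cell viability in the same wells was then read as CellTiter-Glo luminescence after 30 min at room temperature.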

[14] = biological target: Peroxisome proliferator-activated receptor delta (Homo sapiens) (UniProt Q03181); test: qHTS assay to identify small molecule antagonists of the peroxisome proliferator-activated receptor delta (PPARd) signaling pathway (AID 743215; active = well fitted inhibition curve with a large enough effect in the signal ratio in the repeat runs, not every such curve was filed as active; the % refers to the signal ratio;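 also: cells stimulated with agonist L165041 at 300 nM final during compound exposure; series mostly up to about 62 µM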)
How it was run: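 Agonist L165041 (300 nM final) added with compound to PPARd-bla HEK293H UAS-bla reporter cells; 17 h incubation at 37 C. Read-out: LiveBLAzer FRET substrate, 2 h at room temperature, fluorescence intensity.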

[15] = biological target: Vitamin D3 receptor (Homo sapiens) (UniProt P11473); test: qHTS assay to identify small molecule agonists of the vitamin D receptor (VDR) signaling pathway (AID 743222; calls by dose curve)
How it was run: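 Agonist mode, beta-lactamase reporter: fluorescence from LiveBLAzer B/G FRET substrate (2 h, room temperature) read after 16 h compound treatment at 37 C of VDR-bla cells, which were pre-incubated 4 h after seeding.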

[16] = biological target: Vitamin D3 receptor (Homo sapiens) (UniProt P11473); test: qHTS assay to identify small molecule antagonists of the vitamin D receptor (VDR) signaling pathway (AID 743223; active = well fitted inhibition curve with a large enough effect in the signal ratio in the repeat runs, not every such curve was filed as active; the % refers to the signal ratio)
How it was run: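 VDR-bla cells were plated, incubated 4 h at 37C, then given compound and 1alpha,25-dihydroxyvitamin D3 (3 nM final). After 16 h at 37C, LiveBLAzer B/G FRET substrate was added for 2 h at room temperature and fluorescence read.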

[17] = biological target: Bile acid receptor (Homo sapiens) (UniProt Q96RI1); test: qHTS assay to identify small molecule antagonists of the farnesoid-X-receptor (FXR) signaling pathway (AID 743217; active = well fitted inhibition curve with a large enough effect in the signal ratio in the repeat runs, not every such curve was filed as active; the % refers to the signal ratio)
How it was run: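 Antagonist mode: chenodeoxycholic acid at 50 uM final stimulates a UAS-driven beta-lactamase reporter in HEK 293T FXR-bla cells during 16 h, 37C compound exposure. Read-out is FRET substrate fluorescence after 2 h at room temperature.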

[18] = biological target: Bile acid receptor (Homo sapiens) (UniProt Q96RI1); test: qHTS assay to identify small molecule agonists of the farnesoid-X-receptor (FXR) signaling pathway (AID 743220; active = well fitted activation curve with a large enough effect in the signal ratio in the repeat runs, not every such curve was filed as active; the % refers to the signal ratio)
How it was run: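 FXR-UAS-bla HEK 293T cells carrying a UAS-driven beta-lactamase reporter were plated for 5 h at 37C/5% CO2, then exposed to DMSO-dissolved Tox21 10K compounds for 16 h at 37C. A LiveBLAzer B/G FRET substrate was loaded for 2 h at room temperature before fluorescence reading.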

[19] = qHTS assay to identify small molecule agonists of the farnesoid-X-receptor (FXR) signaling pathway - cell viability counter screen (AID 743218); also: nearly all actives have a fitted effect of over 45% in size
How it was run: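 Viability counter screen in the same wells: CellTiter-Glo luminescence, 30 min room-temperature incubation, measured after the beta-lactamase read. Cells were GeneBLAzer FXR-UAS-bla HEK 293T, compound-treated 16 h at 37C.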

Measured: Potency

Aryl hydrocarbon receptor (Homo sapiens), sequence (P35869 whole entry, looked up): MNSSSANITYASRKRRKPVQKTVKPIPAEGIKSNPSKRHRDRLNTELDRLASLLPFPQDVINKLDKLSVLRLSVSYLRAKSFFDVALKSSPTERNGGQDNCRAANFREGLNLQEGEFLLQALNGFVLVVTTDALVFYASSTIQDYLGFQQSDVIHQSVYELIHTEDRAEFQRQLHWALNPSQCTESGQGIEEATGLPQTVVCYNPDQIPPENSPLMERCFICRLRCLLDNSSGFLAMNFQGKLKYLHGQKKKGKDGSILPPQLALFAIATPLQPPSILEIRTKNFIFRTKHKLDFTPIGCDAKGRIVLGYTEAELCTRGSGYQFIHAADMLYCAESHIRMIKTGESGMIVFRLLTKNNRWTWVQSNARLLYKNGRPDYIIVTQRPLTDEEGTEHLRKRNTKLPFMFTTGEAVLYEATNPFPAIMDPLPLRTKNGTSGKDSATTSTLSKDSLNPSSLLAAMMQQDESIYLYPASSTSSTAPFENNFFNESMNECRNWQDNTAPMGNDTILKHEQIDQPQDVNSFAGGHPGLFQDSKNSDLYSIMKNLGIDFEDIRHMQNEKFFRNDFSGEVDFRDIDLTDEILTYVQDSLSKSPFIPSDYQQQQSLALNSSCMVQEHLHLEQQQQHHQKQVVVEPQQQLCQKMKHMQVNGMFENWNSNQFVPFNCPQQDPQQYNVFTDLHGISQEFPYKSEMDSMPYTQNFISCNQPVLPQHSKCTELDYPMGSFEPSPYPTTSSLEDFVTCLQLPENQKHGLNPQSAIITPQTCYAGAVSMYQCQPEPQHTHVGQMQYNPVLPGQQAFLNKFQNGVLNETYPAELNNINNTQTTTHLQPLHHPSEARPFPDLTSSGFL
Bile acid receptor (Homo sapiens), sequence (Q96RI1 whole entry, looked up): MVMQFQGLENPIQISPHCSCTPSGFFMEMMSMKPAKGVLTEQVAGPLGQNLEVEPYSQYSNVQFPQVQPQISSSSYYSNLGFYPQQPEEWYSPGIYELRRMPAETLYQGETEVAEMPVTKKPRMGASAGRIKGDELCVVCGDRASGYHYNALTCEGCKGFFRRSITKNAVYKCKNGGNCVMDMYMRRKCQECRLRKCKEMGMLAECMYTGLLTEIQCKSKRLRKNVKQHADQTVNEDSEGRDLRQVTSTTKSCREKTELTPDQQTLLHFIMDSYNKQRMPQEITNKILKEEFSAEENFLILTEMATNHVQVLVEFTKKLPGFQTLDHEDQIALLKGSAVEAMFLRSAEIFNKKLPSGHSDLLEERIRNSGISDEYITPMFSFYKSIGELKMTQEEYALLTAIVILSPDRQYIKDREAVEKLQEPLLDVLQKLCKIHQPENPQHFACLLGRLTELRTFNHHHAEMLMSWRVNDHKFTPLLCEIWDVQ
Vitamin D3 receptor (Homo sapiens), sequence (P11473 whole entry, looked up): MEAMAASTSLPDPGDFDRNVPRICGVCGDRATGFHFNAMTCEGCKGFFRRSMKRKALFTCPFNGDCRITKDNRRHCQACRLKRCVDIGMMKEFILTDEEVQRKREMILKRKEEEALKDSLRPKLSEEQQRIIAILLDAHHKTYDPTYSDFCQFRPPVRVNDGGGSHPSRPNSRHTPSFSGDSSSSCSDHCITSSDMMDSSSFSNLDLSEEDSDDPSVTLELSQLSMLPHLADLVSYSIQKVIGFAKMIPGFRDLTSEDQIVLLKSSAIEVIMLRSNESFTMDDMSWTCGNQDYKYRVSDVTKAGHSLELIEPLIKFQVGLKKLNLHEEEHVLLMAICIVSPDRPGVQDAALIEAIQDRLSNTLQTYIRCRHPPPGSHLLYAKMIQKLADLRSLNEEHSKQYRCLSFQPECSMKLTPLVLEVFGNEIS
Peroxisome proliferator-activated receptor delta (Homo sapiens), sequence (Q03181 whole entry, looked up): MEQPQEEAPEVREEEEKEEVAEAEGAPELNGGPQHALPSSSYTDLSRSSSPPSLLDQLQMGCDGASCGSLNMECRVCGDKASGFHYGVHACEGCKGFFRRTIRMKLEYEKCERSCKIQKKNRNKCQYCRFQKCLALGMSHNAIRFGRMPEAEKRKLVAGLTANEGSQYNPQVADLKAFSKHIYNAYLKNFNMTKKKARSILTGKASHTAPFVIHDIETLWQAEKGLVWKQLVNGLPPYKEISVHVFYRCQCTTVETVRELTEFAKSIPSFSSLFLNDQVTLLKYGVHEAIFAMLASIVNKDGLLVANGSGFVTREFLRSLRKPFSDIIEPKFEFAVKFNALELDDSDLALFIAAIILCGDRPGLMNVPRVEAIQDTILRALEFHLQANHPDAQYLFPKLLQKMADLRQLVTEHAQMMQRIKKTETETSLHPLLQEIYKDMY
Peroxisome proliferator-activated receptor gamma (Homo sapiens), sequence (P37231 whole entry, looked up): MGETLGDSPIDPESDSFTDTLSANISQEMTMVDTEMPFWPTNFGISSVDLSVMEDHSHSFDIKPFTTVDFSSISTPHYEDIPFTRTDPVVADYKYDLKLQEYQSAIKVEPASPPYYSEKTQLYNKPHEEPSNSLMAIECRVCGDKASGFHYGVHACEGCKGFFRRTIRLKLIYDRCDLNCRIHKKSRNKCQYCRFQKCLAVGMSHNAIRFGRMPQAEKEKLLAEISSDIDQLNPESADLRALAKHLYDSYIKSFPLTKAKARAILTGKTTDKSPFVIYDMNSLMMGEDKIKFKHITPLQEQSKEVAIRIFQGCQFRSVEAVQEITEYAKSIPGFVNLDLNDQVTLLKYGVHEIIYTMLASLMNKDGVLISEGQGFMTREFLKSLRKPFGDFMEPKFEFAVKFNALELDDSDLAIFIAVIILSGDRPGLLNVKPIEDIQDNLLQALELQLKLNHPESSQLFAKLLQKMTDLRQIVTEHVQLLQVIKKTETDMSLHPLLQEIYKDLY

CC/C=C\C#N
not listed: [14] | [15] | [16] | [17] | [18] | [19]
inactive: all other assays above

CO[Si](OC)(OC)OC
not listed: [17] | [18] | [19]
inactive: all other assays above

CCCC(C)CO (configuration not stated)
not listed: [8] | [15] | [16] | [19]
inactive: all other assays above

CO[Si](CCCNCCC[Si](OC)(OC)OC)(OC)OC
not listed: [11] | [14] | [17] | [19]
inactive: all other assays above

CC1=CCC2C(C1)C2(C)C (configuration not stated)
not listed: [6] | [9] | [14] | [16]
inactive: all other assays above

C#CC(O)CCCCC (configuration not stated)
not listed: [14] | [15] | [16] | [17] | [18]
inactive: all other assays above

C=CCn1c(=O)n([C@@H]2O[C@H](CO)[C@@H](O)[C@H]2O)c2nc(N)[nH]c(=O)c21
not listed: [9] | [11] | [14] | [15] | [16] | [19]
inactive: all other assays above

O=C(O)/C=C/c1ccc(Cn2ccnc2)cc1
not listed: [12] | [19]
inactive: all other assays above

NC1CCN(c2cccc(Cl)n2)CC1
not listed: [14] | [15]
inactive: all other assays above

CNc1ncnc2nc[nH]c12
not listed: [6] | [12] | [13] | [16] | [17] | [18]
inactive: all other assays above

O=C1C(CCS(=O)c2ccccc2)C(=O)N(c2ccccc2)N1c1ccccc1 (configuration not stated)
not listed: [10] | [15] | [16] | [17] | [18]
inactive: all other assays above

O=C(O)C(O)[C@H](O)[C@@H](O)[C@H](O)[C@H](O)CO (some centres not stated)
not listed: [11] | [12] | [14] | [16]
inactive: all other assays above

CCCCCN(CCCCC)C(=O)C(CCC(=O)O)NC(=O)c1ccc(Cl)c(Cl)c1 (configuration not stated)
not listed: [6] | [9] | [11] | [15] | [16] | [17] | [18] | [19]
inactive: all other assays above

COC[C@H](c1ccc(C(F)(F)F)cc1)N1CCN(C2(C)CCN(C(=O)c3c(C)ncnc3C)CC2)C[C@H]1C
not listed: [6] | [10] | [16] | [17] | [18]
inactive: all other assays above

CCO[Si](CCCN=C=O)(OCC)OCC
not listed: [6] | [10] | [17] | [18]
inactive: all other assays above
